This note sets out measurements from PubChem BioAssay (NCI).

The panel holds about 83,000 compounds, 20% with a hit somewhere; the sample as a whole holds those more often.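 The endpoint reported here, percent growth, reads 100 for growth as untreated, 0 for no net growth and -100 for all cells dead.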 Unmarked numbers belong to inactive results. Calls of active or inactive are those of the source. How the source made its calls: active means growth percent below 10; inactive means the rest.

Some test systems named below: DU-145 prostate; K-562 leukemia; MALME-3M melanoma; MDA-MB-231 breast; RXF 393 renal; SF-268 CNS; SF-295 CNS; SF-539 CNS; UACC-257 melanoma; M14 melanoma.
Common to all, as to assay: NCI-60 one-dose screen, 48 h (100 = growth as untreated, 0 = no growth, -100 = all killed)
Conditions in all cases: 10 µM unless noted

Consider `O=S(=O)(NCCNc1nccc(-n2cnc3ccccc32)n1)c1ccc(Cl)cc1`, for which the growth is 104% in the test with DU-145 prostate; 97.6% in the test on K-562 leukemia; 99.5% with MALME-3M melanoma; 90.6% in the test with MDA-MB-231 breast; 117% in the test on RXF 393 renal; 92.3% with SF-268 CNS. In addition, the growth in the test with SF-295 CNS is 96.7%; in the test with SF-539 CNS it was 91.2%; in the test on UACC-257 melanoma, 103%.

On to `CCN(CC)c1ccc(NC2=C(Cl)C(=O)c3nc(C)ccc3C2=O)cc1`, for which the growth in the test on DU-145 prostate is 87.9%; in the test with K-562 leukemia, 0.916% (active); in the test on MALME-3M melanoma it was -11.1% (active); in the test on MDA-MB-231 breast, -46.5% (active); in the test on RXF 393 renal it was -95.1% (active); in the test with SF-268 CNS, 90.8%. In addition, the growth in the test with SF-295 CNS is 105%; in the test on SF-539 CNS, 102%; with UACC-257 melanoma, -57.7% (active); in the test on M14 melanoma, 40.4%.

For `Cc1ccc(NC(=O)N[C@@H](Cc2cc(F)cc(F)c2)C(=O)NC2C(=O)N3C[C@H](O)C[C@H]3C(=O)N3CCCC[C@H]3C(=O)N[C@@H](CO)C(=O)N3C[C@H](C)C[C@H]3C(=O)O[C@H]2C)c(F)c1` (some centres undefined), the growth in the test on DU-145 prostate is 37.7%; with K-562 leukemia it was 27.9%; with MALME-3M melanoma it was 50.7%; in the test on MDA-MB-231 breast it was 38.8%; with RXF 393 renal, 100%; with SF-268 CNS, 35.5%. Also, the growth in the test with SF-295 CNS is 78.7%; in the test with SF-539 CNS it was 43.5%; in the test with UACC-257 melanoma it was 25.4%; in the test with M14 melanoma, 58.4%.

For the compound `Nc1ncc(-c2ccc(NS(=O)(=O)c3ccc(Cl)c(Cl)c3)cc2)[nH]1`, the growth in the test on DU-145 prostate is 103%; in the test with K-562 leukemia it was 89.7%; with MALME-3M melanoma, 85.3%; in the test with MDA-MB-231 breast it was 91.2%; in the test with RXF 393 renal, 95.4%; with SF-268 CNS, 75.1%. The growth is 90.8% in the test on SF-295 CNS, 88.1% in the test with SF-539 CNS, 87.7% in the test on UACC-257 melanoma and 95.5% in the test with M14 melanoma.

For `O=C(Nc1cccc(Cl)c1)Nc1nc2ccc([N+](=O)[O-])cc2o1`, the growth was 26.8% with DU-145 prostate; 12.3% with K-562 leukemia; -4.16% (active) in the test on MALME-3M melanoma; 25.8% with MDA-MB-231 breast; -3.23% (active) in the test on RXF 393 renal; 7.72% (active) with SF-268 CNS. Moreover, the growth in the test on SF-295 CNS is 24.5%; in the test on SF-539 CNS, 11.4%; in the test with UACC-257 melanoma, 1.92% (active); with M14 melanoma it was 18.2%.

With `NC/C(=C/F)COc1ccc2nc(NCc3cccnc3)oc2c1`, the growth with DU-145 prostate was 95%; in the test on K-562 leukemia, 109%; in the test with MALME-3M melanoma, 108%; in the test with MDA-MB-231 breast it was 96%; with RXF 393 renal, 66.9%; with SF-268 CNS it was 93.2%. For the same compound, the growth with SF-295 CNS is 99.9%; with SF-539 CNS, 91.9%; in the test with UACC-257 melanoma, 95.9%; in the test with M14 melanoma it was 103%.

On to `O=C(CSc1nc2ccccc2c(=O)n1-c1ccccc1)Nc1cccc(C(=O)/C=C/c2ccccc2Cl)c1`, for which the growth was 105% in the test with DU-145 prostate; 94.8% with K-562 leukemia; 113% in the test with MALME-3M melanoma; 99.7% in the test on MDA-MB-231 breast; 96.7% in the test with RXF 393 renal; 101% with SF-268 CNS. Moreover, the growth in the test on SF-295 CNS is 102%; in the test with SF-539 CNS, 102%; with UACC-257 melanoma it was 112%; in the test on M14 melanoma, 103%.

As to `O=C(Nc1ccc(N=Cc2c(O)[nH]c3ccccc23)cc1)Nc1nccs1`, the growth is 40.5% in the test on DU-145 prostate; 17.3% in the test with K-562 leukemia; 46.9% in the test with MALME-3M melanoma; 47.9% in the test on MDA-MB-231 breast; -20.5% (active) with RXF 393 renal; 77.2% in the test on SF-268 CNS. Moreover, the growth in the test with SF-295 CNS is 70.6%; in the test with SF-539 CNS, 33.6%; in the test on UACC-257 melanoma it was 71.6%; with M14 melanoma, 18.5%.

Consider `CC(=O)Nc1cccc(Nc2nc(N[C@@H](C)c3ccccc3)c3ccccc3n2)c1`, for which the growth with DU-145 prostate was 11.4%; in the test with K-562 leukemia, -19% (active); with MALME-3M melanoma, 47%; with MDA-MB-231 breast, -22.1% (active); in the test on RXF 393 renal, -48.3% (active); with SF-268 CNS, 27.3%. For the same compound, the growth with SF-295 CNS is 8.33% (active); in the test on SF-539 CNS, -44% (active); in the test with UACC-257 melanoma it was 55.3%; with M14 melanoma it was -10.7% (active).
